Test results as given in publication PMC4336329 (PLoS ONE, 2015).
The whole screen tested about 310,000 compounds, of which about 14,000 (4.5%) showed an effect of 50% or more. The effect is printed as a negative number. For the sample, strong results were picked, then their nearest neighbours and some compounds at random.

The molecules below were run against human ether-à-go-go-related gene (hERG) potassium channel (human, UniProt Q12809) (assay: primary screen, population patch clamp on CHO cells stably expressing hERG; higher = less effect of the substance).
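Note: peak tail current of the secondary pulse compared with the same well before compound.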

Sequence of human ether-à-go-go-related gene (hERG) potassium channel (Q12809 whole entry, looked up): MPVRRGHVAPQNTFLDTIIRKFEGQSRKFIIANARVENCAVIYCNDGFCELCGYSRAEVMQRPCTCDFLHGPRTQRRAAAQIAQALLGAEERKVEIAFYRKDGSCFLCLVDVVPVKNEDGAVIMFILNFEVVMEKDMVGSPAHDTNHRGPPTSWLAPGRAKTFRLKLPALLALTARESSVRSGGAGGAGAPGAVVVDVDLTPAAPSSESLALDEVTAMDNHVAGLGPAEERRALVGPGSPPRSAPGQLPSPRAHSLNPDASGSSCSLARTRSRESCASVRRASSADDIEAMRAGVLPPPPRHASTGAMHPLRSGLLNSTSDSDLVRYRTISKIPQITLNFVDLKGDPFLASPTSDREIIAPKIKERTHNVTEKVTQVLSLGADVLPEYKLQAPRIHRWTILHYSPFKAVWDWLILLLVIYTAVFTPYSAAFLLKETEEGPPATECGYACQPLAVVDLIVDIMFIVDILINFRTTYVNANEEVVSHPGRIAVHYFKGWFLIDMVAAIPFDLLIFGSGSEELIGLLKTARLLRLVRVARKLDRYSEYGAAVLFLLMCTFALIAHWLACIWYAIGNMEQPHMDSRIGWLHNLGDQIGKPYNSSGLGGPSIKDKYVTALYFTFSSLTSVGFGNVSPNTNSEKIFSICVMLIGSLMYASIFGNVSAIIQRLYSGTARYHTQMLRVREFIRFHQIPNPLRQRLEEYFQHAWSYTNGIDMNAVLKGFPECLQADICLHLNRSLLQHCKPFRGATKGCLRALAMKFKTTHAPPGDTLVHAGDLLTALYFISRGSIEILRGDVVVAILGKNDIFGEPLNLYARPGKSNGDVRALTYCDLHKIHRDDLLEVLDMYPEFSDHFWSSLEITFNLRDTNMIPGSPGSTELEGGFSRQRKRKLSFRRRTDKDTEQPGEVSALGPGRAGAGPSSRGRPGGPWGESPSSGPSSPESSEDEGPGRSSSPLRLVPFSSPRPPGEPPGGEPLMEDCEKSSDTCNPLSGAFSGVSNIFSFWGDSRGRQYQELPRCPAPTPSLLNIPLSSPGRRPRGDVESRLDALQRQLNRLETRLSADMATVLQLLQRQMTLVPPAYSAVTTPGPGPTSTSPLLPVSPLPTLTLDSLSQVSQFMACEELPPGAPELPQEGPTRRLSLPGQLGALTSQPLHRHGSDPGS

Structure (SMILES) | hERG current change (%, negative = inhibition) at 10uM
CCOc1ccc(CNC(=O)C(C)n2nc(C)c3c(C)n(-c4ccccc4)nc3c2=O)cc1 (stereo not drawn) | -16.1%
Cc1ccc(-n2nc3ccc(NC(=O)c4ccc5c(c4)OCO5)cc3n2)cc1 | 7.8%
O=[N+]([O-])CC(c1ccccc1)c1c[nH]c2ccccc12 (stereo not drawn) | 10.6%
COc1ccc(/C=N/n2cnc3c([nH]c4ccc(Br)cc43)c2=O)cc1CN1CCOCC1 | -8.88%
COc1nnc(-c2ccc(N3CCOCC3)c(NC(=O)c3ccco3)c2)c2ccccc12 | -70%
O=C(Nc1ccccc1N1CCCCC1)C1CCN(C(=O)c2ccc(Cl)cc2)CC1 | -69.9%
CCCCCCCN1C(Nc2ccccc2)=NC[C@@H]1Cc1ccccc1 | -83.3%
COc1ccccc1CCc1nnc(CCC(=O)NCCOc2cccnc2)o1 | 7.9%
Cc1ccc([C@@H]2[C@@H]3C(=O)N(C)C(=O)[C@@H]3[C@]3(Cc4ccccc4)C(=O)N(CCO)CC(=O)N23)o1 | 0.221%
O=C(Cc1ccccc1)N1CCN(C2CCCCCC2)CC1.O=C(O)C(=O)O | -19.2%
CCOC(=O)Cn1c(=O)oc2cc(S(=O)(=O)N3CCn4c3nc3ccccc34)ccc21 | -56.3%
COc1ccc(N(CC(=O)N/N=C/c2ccccc2OC)S(=O)(=O)c2ccccc2)cc1 | 19.9%
O=[N+]([O-])c1ccccc1S(=O)(=O)N1CCN(C2CCN(Cc3ccccc3)CC2)CC1 | -51.9%
O=c1c(Cc2ccc(Cl)cc2Cl)c(O)ccn1CC(F)(F)F | 12.7%
COc1ccc(C)cc1S(=O)(=O)NC1CCCCC1C (stereo not drawn) | 5.07%
CCOc1ccc(N(C)S(=O)(=O)c2ccc(-c3ccc(=O)[nH]n3)s2)cc1 | -15.6%
O=C(OCc1cccc([N+](=O)[O-])c1)c1cc2ccccc2oc1=O | 20.7%
COc1ccc(OCc2cccc(C(=O)N3CCCC3)c2)cc1 | -3.08%
C=CCn1c(=N)c(S(=O)(=O)c2ccc(C)c(C)c2)cc2c(=O)n3ccccc3nc21 | 14.3%
CCOc1ccc(N2C(=O)CC(NCCc3c[nH]c4ccccc34)C2=O)cc1 (stereo not drawn) | 1.45%
N=c1c(S(=O)(=O)c2ccc(Cl)cc2)cc2c(=O)n3ccccc3nc2n1Cc1ccco1 | 13.1%

Structure (SMILES) | hERG current change (%, negative = inhibition) at 10uM
Cc1ccccc1NC(=O)Cc1nnc(N)s1 | 11.3%
Cn1c(=O)n(C)c2cc([N+](=O)[O-])c(N3CCN(S(=O)(=O)c4ccccc4)CC3)cc21 | -8.67%
CCc1nnc(NC(=O)CSc2nnc(-c3ccco3)n2CC)s1 | 13.7%
O=C(COc1ccccc1)NC1CCCc2ccccc21 (stereo not drawn) | -19.3%
CCCOc1ccc(C2C(=O)N(C3CCCCCC3)CC(=O)N2Cc2ccco2)cc1OC (stereo not drawn) | -36.7%
CCCN1C(=O)c2ccccc2NC1c1ccc(Br)cc1 (stereo not drawn) | -18.1%
CCN(c1ccccc1)S(=O)(=O)c1ccc(C(=O)NCCc2ccc(S(N)(=O)=O)cc2)cc1 | 5.49%
COC(=O)c1ccccc1S(=O)(=O)Nc1ccc(OC)nc1 | -0.17%
O=C(C1=C[C@H](c2ccc3c(c2)OCO3)C[C@H](OCCCCO)O1)N1CCOCC1 | -1.14%
O=C(CSc1ccsc1[N+](=O)[O-])N1CCN(c2ccc(Cl)cc2)CC1 | 10%
Cc1ccc2c(c1)nnn2C1CCN(CC(=O)Nc2ccc3c(c2)OCCO3)CC1 | -55.5%
Cn1c(N)c(C(=O)COC(=O)C2CCCCC2)c(=O)n(C)c1=O | -11.2%
Cc1ccc(S(=O)(=O)N2CCN(C)CC2)c(C)c1N(C)S(=O)(=O)c1ccc(Cl)cc1 | -68.7%
CCOC(=O)C1CCN(S(=O)(=O)c2cc3c(cc2C)NC(=O)CO3)CC1 | -54.9%
Cc1nn(C)c(C)c1S(=O)(=O)N1CCCC(C(=O)N2CCN(c3ccccc3)CC2)C1 (stereo not drawn) | -27.6%
Cc1cc(C)c(S(=O)(=O)N2CCOC2CNC(=O)C(=O)NCCN(C)C)c(C)c1 (stereo not drawn) | 13.1%
Cn1c(CN2CCCC2)nc2cc(NC(=O)c3ccc(Cl)cc3)ccc21 | -82%
CCCS(=O)(=O)N1CCCC(C(=O)NCc2ccc(C)cc2)C1 (stereo not drawn) | 4.91%
CCOC(=O)N1CCN(CC(=O)Nc2ccc(F)c(F)c2)CC1 | -62.4%
CC1CCCCC1NC(=O)Cn1c(CN2CCCCC2)nc2ccccc2c1=O (stereo not drawn) | -24.6%
Cc1ccc(-n2c(-c3ccc(Cl)cc3)c[n+]3c2CCC3)cc1.[Br-] | -62.4%
